Experimental data from paper PMC4336329 (PLoS ONE, 2015).
In all, about 310,000 compounds went through this assay and about 14,000 (4.5%) showed an effect of 50% or more. Effects have a minus sign here. The sample holds strong results, similar compounds and a random draw of the others, so the mix is not that of the screen.

target: human ether-à-go-go-related gene (hERG) potassium channel (human, UniProt Q12809); assay: primary screen, population patch clamp on CHO cells stably expressing hERG; higher = less effect of the substance
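Further: peak tail current of the secondary pulse compared with the same well before compound.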

Sequence of human ether-à-go-go-related gene (hERG) potassium channel (Q12809 whole entry, looked up): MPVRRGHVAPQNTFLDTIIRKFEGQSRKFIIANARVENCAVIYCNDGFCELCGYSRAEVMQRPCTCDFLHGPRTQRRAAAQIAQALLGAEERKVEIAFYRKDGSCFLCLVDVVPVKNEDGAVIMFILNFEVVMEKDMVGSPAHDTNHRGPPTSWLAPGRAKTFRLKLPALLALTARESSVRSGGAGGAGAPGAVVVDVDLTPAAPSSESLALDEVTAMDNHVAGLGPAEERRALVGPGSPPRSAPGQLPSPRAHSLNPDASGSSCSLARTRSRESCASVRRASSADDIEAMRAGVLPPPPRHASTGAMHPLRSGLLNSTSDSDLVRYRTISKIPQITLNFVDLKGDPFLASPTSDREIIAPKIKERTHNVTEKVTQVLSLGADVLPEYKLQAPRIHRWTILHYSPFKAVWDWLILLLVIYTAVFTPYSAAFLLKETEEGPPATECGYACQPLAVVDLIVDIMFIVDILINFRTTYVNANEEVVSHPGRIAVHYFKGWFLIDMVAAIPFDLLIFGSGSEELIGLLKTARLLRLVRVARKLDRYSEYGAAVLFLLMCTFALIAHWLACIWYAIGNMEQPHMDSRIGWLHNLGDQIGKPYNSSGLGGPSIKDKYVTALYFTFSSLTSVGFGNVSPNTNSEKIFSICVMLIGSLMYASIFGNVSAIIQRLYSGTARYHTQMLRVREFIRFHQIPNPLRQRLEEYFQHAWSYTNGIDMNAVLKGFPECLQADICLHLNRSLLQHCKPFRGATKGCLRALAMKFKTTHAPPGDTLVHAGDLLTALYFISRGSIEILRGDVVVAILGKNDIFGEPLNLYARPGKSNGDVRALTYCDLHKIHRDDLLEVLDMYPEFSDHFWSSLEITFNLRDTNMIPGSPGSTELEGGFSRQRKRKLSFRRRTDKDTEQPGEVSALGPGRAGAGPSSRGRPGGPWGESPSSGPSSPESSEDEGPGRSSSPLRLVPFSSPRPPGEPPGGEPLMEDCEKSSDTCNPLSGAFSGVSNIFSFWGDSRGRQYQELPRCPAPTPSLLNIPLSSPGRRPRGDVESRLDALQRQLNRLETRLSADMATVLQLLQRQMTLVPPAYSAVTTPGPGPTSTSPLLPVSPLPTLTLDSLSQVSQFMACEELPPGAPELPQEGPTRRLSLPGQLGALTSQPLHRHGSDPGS

SMILES | hERG current change (%, negative = inhibition) at 10uM [%]
CCOC(=O)C1(CCCc2ccccc2)CCN(C(=O)COC)CC1 | -25.9
COc1ccccc1CN1CC(C(=O)NCc2ccc(C)c(F)c2)CCC1=O (stereo not drawn) | 0.721
CCCCc1nc2ccccc2n1Cc1nnc2n1-c1ccccc1SC2 | -63
Cc1ccc(-c2cc(C(=O)Nc3cc(C)on3)c3ccccc3n2)cc1 | 4.13
Cc1nc2c(C)cccc2c2c1CCS2 | 0.813
COc1cccc(NC(=O)CCCCCN2C(=O)[C@@H]3Cc4ccccc4CN3C2=O)c1 | -37.7
Cc1ncoc1C(=O)N1CCCC(N2CCN(c3cccc(C(F)(F)F)c3)CC2)C1 (stereo not drawn) | -35.7
Cc1ccc2nc(SCC(=O)N3CCN(C(=O)c4ccco4)CC3)[nH]c2c1 | -35.3
Cc1ccc(S(=O)(=O)Cc2ccc(C(=O)N3CCCCCC3)o2)cc1 | -15.4
CCOc1ccc(C(=O)N[C@H](C(=O)Nc2ccccc2OC)C(C)C)cc1 | -28.7
CCCC(=O)Nc1c2c(nn1-c1cccc(Cl)c1)CS(=O)(=O)C2 | -53.4
COc1ccc2cnn(-c3ccc(OC(F)(F)F)cc3)c(=O)c2c1OC | -6
Cl.O=C(NC(=S)NC1CCN(Cc2ccccc2)CC1)c1ccc(F)cc1 | -72.3
OCC1(CCCc2ccccc2)CCN(Cc2cc(F)ccc2F)CC1 | -69.5
Cn1c(=O)[nH]c(=O)c2c1nc(SCCC(=O)O)n2Cc1cccc(Br)c1 | 1.52
COc1ccc(NC(=S)N(CCCN2CCOCC2)Cc2ccco2)cc1 | -7.89
CCN(CCCNC(=O)C1CCC(=O)N1C1CCCC1)c1cccc(C)c1 (stereo not drawn) | -2.31
O=C(O)C(=O)O.OC(CNCc1ccc(Cl)cc1)COc1ccccc1 (stereo not drawn) | -41.9
O=C(Cn1ncc2c3ccccc3n(Cc3ccccc3F)c2c1=O)N1CCC2(CC1)OCCO2 | -72.8
O=C(NCC(O)c1ccccc1)c1cccc(S(=O)(=O)N2CCOCC2)c1 (stereo not drawn) | -18.1
Cc1cccc(Nc2sc(C(=O)c3cc4cc(Cl)ccc4o3)c(N)c2C#N)c1 | -2.78

SMILES | hERG current change (%, negative = inhibition) at 10uM [%]
O=C(Nc1cc(C(F)(F)F)ccc1N1CCOCC1)c1ccccc1F | -4.2
CC(C)COc1ccc(Br)cc1CNC(C)(C)C.Cl | -41.8
CN(C)CCCN(C(=O)c1ccc(Cl)s1)c1nc2cc3c(cc2s1)OCO3 | -69
CCOC(=O)C1CCN(C(=O)CCc2ccccc2)CC1 | 2.13
CC(=O)Nc1ccc(C(=O)OCC(=O)NCc2ccccc2)cc1 | 11.9
Cc1cc(C(=O)N/N=C/c2c[nH]c3ccccc23)c(C)o1 | -27.4
O=C(O)Cn1c(=O)n(Cc2ccccc2)c2ccccc21 | 23.4
CCN(CC)S(=O)(=O)c1ccc(NS(=O)(=O)c2ccc(C)c(C)c2)cc1 | -21.6
Cc1cc2c(NC(=O)Nc3ccc(F)cc3)cccc2nn1 | 8.16
COc1cccc(NC(=O)C23CCC(C)(C(=O)O2)C3(C)C)c1 (stereo not drawn) | -5.46
Cc1ccc(Cn2c(=N)n(CC(O)c3ccco3)c3ccccc32)cc1.Cl (stereo not drawn) | -64.5
Fc1cccc(Cl)c1-c1nnc2ccc3ccccc3n12 | 10.3
O=C(CSc1ncnc2ccccc12)Nc1cc(S(=O)(=O)N2CCCCC2)ccc1Cl | 14.4
CCOc1ccc(OCCN(C)Cc2ccccc2)cc1.O=C(O)C(=O)O | -45.8
O=C(Nc1ccc(N2CCOCC2)c(Cl)c1)c1ccc2c(c1)OCCO2 | -0.379
O=C(CCCOc1ccc(Cl)cc1)NCCc1ccccc1 | 5.77
COc1cccc(/C=C2\SC(=N)N(c3ccc(F)cc3)C2=O)c1 | 9.22
Cc1cc([N+](=O)[O-])ccc1NC(=O)c1sc2ncn(CC(=O)N3CCOCC3)c(=O)c2c1C | -0.176
O=C(O)CCCN1C(=O)c2ccc(Oc3cccc([N+](=O)[O-])c3)cc2C1=O | 17.6
Cc1ccc(C(=O)N2CCN(c3ccccc3)CC2)cc1C | 4.41
CC1CCCCN1C(=S)Nc1ccc2nc3n(c(=O)c2c1)CCCCC3 (stereo not drawn) | -59
